IL-1B inflam inh = inflammasome signaling inhibition, IL-1 beta readout. THP-1 LPS/ATP IL-1B secretion, AlphaLISA, 16 h; active compounds read low. activity change, % at 57.5 µM. 4.7% of 360,000 active. AID 743279; in the data active = activity change below about -50%; inconclusive = mostly about -30% to -49%
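Secreted IL-1B measured by AlphaLISA bead assay after 16 h compound exposure of THP-1 cells; compounds (final up to 57.5 uM) added 1 h before LPS (250 ng/mL) and ATP (1.25 mM) stimulation; lower signal means less secretion.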
DT40 TDP1 no CPT = qHTS for Inhibitors of human tyrosyl-DNA phosphodiesterase 1 (TDP1): qHTS in cells in absence of CPT | 15% of 420,000 active | Potency, µM (series often up to 46.2 µM), for the others: at the highest dose activity change, negative = growth inhibition, actives largely listed as inhibitors | DT40 Tdp1-/- hTDP1 cells, no CPT, ATP luminescence, 48 h | AID 686978, 2013; note: potency is the fitted concentration of half-maximal effect; nearly all actives have a fitted effect of over 55% in size
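Readout: luminescence from CellTiter-Glo after 30 min in the dark at RT. Cells: DT40 Tdp1-/- with stable hTDP1, 400/well. Exposure: compounds alone, ≥48 hr, 37 °C.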
TDP1 cell CPT = DT40-hTDP1 cell growth loss with CPT. Potency, µM (series often up to 46.2 µM), inactives show at the highest dose activity change, negative = growth inhibition, most hits filed as inhibitors. 12% of 420,000 active. chicken DT40 Tdp1-/-;hTDP1 cells + 20 nM CPT, ATP luminescence, 48 h; note: potency is the fitted concentration of half-maximal effect; nearly all actives have a fitted effect of over 55% in size
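Cell growth measured by CellTiter-Glo luminescence after a minimum 48 h, 37 C compound exposure with 20 nM CPT in Tdp1-knockout DT40 cells stably expressing hTDP1, seeded 400/well; qHTS titration format.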
HT1080NT lethal = kills 2HG-producing HT-1080-NT fibrosarcoma cells; 1.6% of 360,000 active; AID 686970; Potency, µM (doses to about 46.1 µM), inactives show at the highest dose activity, negative = less viability, hits mostly cytotoxic; HT-1080-NT fibrosarcoma viability, CellTiter-Glo ATP luminescence, 48 h;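 note: NT is the 2HG producing partner of a matched IDH1 knockdown line; potency is the fitted concentration of half-maximal effect; 0% = DMSO-treated cells and -100% = media-only wells without cells; nearly all actives have a fitted effect of over 55% in size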
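Viability by CellTiter-Glo luminescence after 48 h compound exposure at 37C of HT-1080-NT cells (750/well, RPMI, 5% FBS). % activity scaled between DMSO wells and medium-only wells, then curve-fitted and categorized by curve class.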
HT1080 IDH1KD tx = kills HT-1080 cells with IDH1 knockdown. AID 686971. HT-1080 IDH1 knockdown viability, ATP luminescence, 48 h. Potency, µM (series often up to 46.1 µM), without a hit: at the highest dose activity, negative = toxicity, most hits filed as cytotoxic. 2% of 360,000 active;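 note: potency is the fitted concentration of half-maximal effect; 0% = DMSO wells and -100% = cell-free medium wells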
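Cytotoxicity counter-line: IDH1KD HT-1080, 48 h, CellTiter-Glo. Curves classed by r2, magnitude and activity.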
* marks the source's active call; other numbers are inactive results; ? = inconclusive; . = no result given; [ ] = another dose, or the depositor's remark. The list is not random: actives were taken first. Their share in the collection is about 19%. Unless noted, calls come from the whole dose curve; as a rule, active = well fitted curve in the direction sought with a large enough effect; inconclusive = small, poorly fitted or top-dose-only effect, or another doubt; inactive = no such curve, though single readings can be large; an effect the other way counts as inactive or inconclusive. Unless noted, % is set by controls: 0 for no effect and ±100 for the full control effect.

SMILES	IL-1B inflam inh	DT40 TDP1 no CPT	TDP1 cell CPT	HT1080NT lethal	HT1080 IDH1KD tx
O=C(Nc1nnc(S(=O)(=O)Nc2ccccc2)s1)C1CCCCC1	3	?	?	1%	-4%
COc1ccc([N+](=O)[O-])cc1-c1[nH]c(-c2ccc(C(=O)O)cc2)nc1-c1ccccc1	31	-1%	-6%	14%	-1%
COC(=O)CSc1nnc(-c2sc3ccccc3c2Cl)o1	9	-3%	-3%	12%	3%
CCSc1ccccc1C(=O)n1nnc2ccccc21	10	?	13µM*	?	?
COC(=O)c1cn[nH]c1NC(=S)Nc1ccc(Cl)c(Cl)c1	19	25µM*	?	?	?
Cc1c(Cl)cccc1-n1ncc(C(=O)Nc2ccc(Br)cc2F)c1C1CCNCC1	.	5.2µM*	4.1µM*	.	.
CCOc1ccc2nc(NC3=NC(c4ccc(OC)cc4)CC(=O)N3)nc(C)c2c1 (configuration not stated)	-103*	21µM*	23µM*	?	?
Fc1ccc(CNc2nc(-c3ccccc3)cc(C(F)(F)F)n2)cc1	.	?	21µM*	.	.
O=C(O)c1cnn2c(-c3ccc(F)cc3)ccnc12	24	-2%	26%	6%	4%
CCNC(=O)C1(C)CCCN(C(=O)c2nc(C)oc2C)C1 (configuration not stated)	-5	-6%	-10%	-29%	7%
Cc1ccc(C)c(N2CCN(C(=O)Cn3ncc4c([nH]c5ccc(C)cc54)c3=O)CC2)c1	6	13µM*	15µM*	15%	16%
c1ccc(Cc2nn3c(Cn4nnc5ccccc54)nnc3s2)cc1	-5	-25%	?	-21%	-16%
COc1ccc2[nH]cc(CCNC(=O)COc3ccc4ccc(=O)oc4c3)c2c1	-23	21µM*	?	4%	-1%
Cn1nc(C(=O)Nc2c(-c3ccccc3)nc3sccn23)c2ccccc2c1=O	32	13µM*	21µM*	8%	10%
CCOc1ccc(S(=O)(=O)NCc2csc(C)n2)cc1	24	-26%	-27%	2%	2%
Cc1csc(NC(=O)CSc2ncnc3ccccc23)n1	-89*	?	?	-8%	-15%
O=C(C[C@H]1C[C@H](C(=O)N2CCOCC2)[C@@]2(CCC3CCCC3)c3[nH]c4cc(-c5ccco5)ccc4c3CCN2C1=O)NCCc1ccccn1	-52*	?	?	21µM*	?
CN1CCN(C(=O)c2cnn(-c3ccccc3)c2NC(=O)c2ccccc2Br)CC1	9	0%	4%	13%	17%
O=C(Nc1cccc(NC(=O)c2cccc(Cl)c2)c1)c1cccnc1	-5	?	?	9%	-9%
COc1ccc(C2c3c(ncn(Cc4ccco4)c3=N)Oc3ccc4ccccc4c32)cc1 (configuration not stated)	-77*	16µM*	?	21µM*	?
O=C(NN=C1CCCCCC1)c1cc(-c2ccccc2)nc2ccccc12	44	15µM*	16µM*	-26%	?
COc1ccc(/C=N/N2CCN(c3ccccc3)CC2)cc1Br	-55*	17%	-19%	5%	17%
Cc1cc(-c2ccnc(-n3ncc(C(=O)NCC4COCCO4)c3C)n2)c(C)s1 (configuration not stated)	.	4.1µM*	?	.	.
O=C(NCc1cccc(C(F)(F)F)c1)c1ccc2nc([C@H]3C[C@H](O)[C@@H](CO)O3)[nH]c2c1	7	-15%	-5%	23%	9%
CCCCCCCCCC[n+]1ccc(/C=C/c2c(C)[nH]c3ccccc23)cc1	.	0.4µM*	0.56µM*	.	.
Cc1cc(C)cc(-n2ncc3c2CCCC3NC(=O)c2cc(C)n(C)n2)c1 (configuration not stated)	0	?	?	-5%	-17%
CCCn1c(=O)c(C(=O)NNS(=O)(=O)c2ccc(C)cc2)c(O)c2ccccc21	14	?	?	?	33µM*
Nc1ccc2c(c1)[nH]c(=O)c1ccccc12	-75*	?	?	-2%	?

Screens as filed in PubChem BioAssay.
